# In the supplement of paper PMC3545927:
# Some of the results follow. The hit rate among all sequences tested is not known here.
# Target: furin, P09958
# Assay: furin cleavage Z-score vs untreated control; higher = more cleavage, active = 3.5 or more, inactive = 1 or less, 8 variable residues between constant flanks
# Procedure: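 Multiplexed peptide-cDNA fusion cleavage assay. 8-mer variable peptides flanked by constant Cys-Ala (N-term) and Ala-Gly-Asn-Ala-Ser-Ala-Ser-Ala (C-term) and conjugated to a cDNA oligonucleotide were bead-immobilised via the N-terminus. They were treated with purified furin at a 1:10 enzyme:substrate ratio in 50 mM HEPES pH 7.5, 1 mM CaCl2, 100 mM NaCl for 7.5, 15 or 30 min. Released cDNA was counted by next-generation sequencing, and log counts versus no-furin controls were lowess-adjusted and converted to robust Z-scores.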
# furin, P09958, sequence (P09958 whole entry): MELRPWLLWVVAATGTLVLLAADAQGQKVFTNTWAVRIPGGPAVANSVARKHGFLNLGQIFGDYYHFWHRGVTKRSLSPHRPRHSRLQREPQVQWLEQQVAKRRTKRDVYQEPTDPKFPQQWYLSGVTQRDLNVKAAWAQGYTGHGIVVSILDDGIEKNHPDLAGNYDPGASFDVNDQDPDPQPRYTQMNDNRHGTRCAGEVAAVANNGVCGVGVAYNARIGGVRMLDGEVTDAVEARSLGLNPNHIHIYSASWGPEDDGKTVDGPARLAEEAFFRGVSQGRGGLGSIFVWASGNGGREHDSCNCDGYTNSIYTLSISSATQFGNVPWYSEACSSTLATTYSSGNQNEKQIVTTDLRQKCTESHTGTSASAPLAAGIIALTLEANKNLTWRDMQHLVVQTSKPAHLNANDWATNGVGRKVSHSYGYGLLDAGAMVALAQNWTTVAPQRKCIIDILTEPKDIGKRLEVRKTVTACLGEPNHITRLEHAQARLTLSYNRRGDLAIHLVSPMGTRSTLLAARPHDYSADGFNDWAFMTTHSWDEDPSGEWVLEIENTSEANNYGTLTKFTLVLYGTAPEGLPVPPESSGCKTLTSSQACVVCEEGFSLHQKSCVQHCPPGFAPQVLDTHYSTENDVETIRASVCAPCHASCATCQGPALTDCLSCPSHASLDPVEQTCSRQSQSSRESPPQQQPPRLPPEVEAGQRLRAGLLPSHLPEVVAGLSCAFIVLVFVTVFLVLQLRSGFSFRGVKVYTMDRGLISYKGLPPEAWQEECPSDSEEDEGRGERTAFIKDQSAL
Sequence,furin cleavage Z-score (7.5 min),furin cleavage Z-score (15 min),furin cleavage Z-score (30 min)
CAFEMEECSQAGNASASA [HC1787],-0.0244 (inactive),-1.03 (inactive),0.747 (inactive)
CAEVPCHRSSAGNASASA [HC2397],0.159 (inactive),1.25,1.43
CAEVRRVGRSAGNASASA [FS-766],5.5 (active),6.28 (active),4.53 (active)
CASHSREGRSAGNASASA [FS-1281],2.57,1.17,3.76 (active)
CALYSRVGRSAGNASASA [FS-617],8 (active),8.87 (active),7.73 (active)
CASTGRVGRSAGNASASA [FS-1168],4.32 (active),6.64 (active),7 (active)
CAEVRCHRPSAGNASASA [HC2353],1.89,0.104 (inactive),-0.327 (inactive)
CASTGYPKRSAGNASASA [FS-1616],0.639 (inactive),-0.301 (inactive),-0.705 (inactive)
CAEVCCHRPSAGNASASA [HC2360],0.494 (inactive),0.659 (inactive),-0.0079 (inactive)
CAAIFQGPIDAGNASASA [NG8],-1.22 (inactive),0.323 (inactive),-1.13 (inactive)
CAMEECSQNLAGNASASA [HC1761],-0.233 (inactive),0.845 (inactive),0.876 (inactive)
CAECEVPCHRAGNASASA [HC2460],1.55,-0.187 (inactive),2.66
CAHPSPLKRSAGNASASA [FS-597],-0.0472 (inactive),2.27,1.02
CALPCRPQRSAGNASASA [FS-612],0.0451 (inactive),0.649 (inactive),1.4
CAPPQRTQRSAGNASASA [FS-1049],4.31 (active),5.78 (active),6.79 (active)
CAPAQRLARSAGNASASA [FS-1471],10.2 (active),11.3 (active),9.54 (active)
CAPPQKAKRSAGNASASA [FS-70],10.3 (active),12.4 (active),10.2 (active)
CAKPSKLKRSAGNASASA [FS-546],7.13 (active),8.9 (active),7.35 (active)
CAEIVTSTWVAGNASASA [HC2164],-0.266 (inactive),-1.49 (inactive),1.35
CAVVCCSMSPAGNASASA [HC2099],-0.463 (inactive),-1.06 (inactive),-1.28 (inactive)
CAREARGSSRAGNASASA [FS-2907],-0.25 (inactive),-0.261 (inactive),-1.18 (inactive)
CAEKTTPCSGAGNASASA [HC1974],-1.24 (inactive),-0.951 (inactive),-0.151 (inactive)
